# In the supplement of paper PMC12282887:
# ± gives the standard deviation of the averaged measurements.
# Legend:
# Assay in all cases: promoter activity interaction Z-score (Lux/OD deviation from empty-vector control); higher = stronger promoter induction by the compound
# [1] = system: E. coli BW25113 acrABp lux reporter
# In short: (§1)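 Reporter strains of E. coli BW25113 grew at 37°C in 40 µl LB Lennox in 384-well plates. Readings of OD600 and luminescence were taken every 30 min over 12 h, integrated over 0–8 h (wild type) or 1–9 h (deletion strains), and wells below 10% of the median growth value were excluded. Scores are Z-transformed residuals of growth-normalised luminescence from a fit against a control.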
# [2] = system: E. coli BW25113 micFp lux reporter
# In short: as §1
# [3] = system: E. coli BW25113 ompFp lux reporter
# In short: as §1
# [4] = system: E. coli BW25113 robp lux reporter
# In short: as §1
# [5] = system: E. coli BW25113 soxSp lux reporter
# In short: as §1
# [6] = system: E. coli BW25113 tolCp lux reporter
# In short: as §1
# [7] = 3.2 µg/ml, genetic background: wild type
# [8] = 3.2 µg/ml, genetic background: ΔmarA
# [9] = 3.2 µg/ml, genetic background: Δrob
# [10] = 3.2 µg/ml, genetic background: ΔsoxS
# [11] = 6.3 µg/ml, genetic background: wild type
# [12] = 6.3 µg/ml, genetic background: ΔmarA
# [13] = 6.3 µg/ml, genetic background: Δrob
# [14] = 6.3 µg/ml, genetic background: ΔsoxS
# [15] = 12.7 µg/ml, genetic background: wild type
# [16] = 12.7 µg/ml, genetic background: ΔmarA
# [17] = 12.7 µg/ml, genetic background: Δrob
# [18] = 12.7 µg/ml, genetic background: ΔsoxS
# [19] = 25.3 µg/ml, genetic background: wild type
# [20] = 25.3 µg/ml, genetic background: ΔmarA
# [21] = 25.3 µg/ml, genetic background: Δrob
# [22] = 25.3 µg/ml, genetic background: ΔsoxS
# [23] = 19.7 µg/ml, genetic background: wild type
# [24] = 19.7 µg/ml, genetic background: ΔmarA
# [25] = 19.7 µg/ml, genetic background: Δrob
# [26] = 19.7 µg/ml, genetic background: ΔsoxS
# [27] = 39.3 µg/ml, genetic background: wild type
# [28] = 39.3 µg/ml, genetic background: ΔmarA
# [29] = 39.3 µg/ml, genetic background: Δrob
# [30] = 39.3 µg/ml, genetic background: ΔsoxS
# [31] = 78.6 µg/ml, genetic background: wild type
# [32] = 78.6 µg/ml, genetic background: ΔmarA
# [33] = 78.6 µg/ml, genetic background: Δrob
# [34] = 78.6 µg/ml, genetic background: ΔsoxS
# [35] = 157.2 µg/ml, genetic background: wild type
# [36] = 157.2 µg/ml, genetic background: ΔmarA
structure (smiles),measurement,setting,value
Cc1cc(NS(=O)(=O)c2ccc(N)cc2)no1 [Sulfamethoxazole],promoter activity interaction Z-score,[1]; [7],-0.0765 ± 0.27
same,promoter activity interaction Z-score,[1]; [8],0.689 ± 0.77
same,promoter activity interaction Z-score,[1]; [9],-0.221 ± 0.15
same,promoter activity interaction Z-score,[1]; [10],-0.171 ± 0.12
same,promoter activity interaction Z-score,[1]; [11],-0.0766 ± 0.0099
same,promoter activity interaction Z-score,[1]; [12],0.146 ± 0.35
same,promoter activity interaction Z-score,[1]; [13],-0.0332 ± 0.079
same,promoter activity interaction Z-score,[1]; [14],-0.186 ± 0.085
same,promoter activity interaction Z-score,[1]; [15],0.0229 ± 0.067
same,promoter activity interaction Z-score,[1]; [16],0.358 ± 0.25
same,promoter activity interaction Z-score,[1]; [17],0.21 ± 0.21
same,promoter activity interaction Z-score,[1]; [18],0.0418 ± 0.11
same,promoter activity interaction Z-score,[1]; [19],0.696 ± 0.24
same,promoter activity interaction Z-score,[1]; [20],2.36 ± 1.9
same,promoter activity interaction Z-score,[1]; [21],1.91 ± 0.82
same,promoter activity interaction Z-score,[1]; [22],1.07 ± 0.6
same,promoter activity interaction Z-score,[2]; [7],0.243 ± 0.46
same,promoter activity interaction Z-score,[2]; [8],-0.0615 ± 0.078
same,promoter activity interaction Z-score,[2]; [9],0.056 ± 0.14
same,promoter activity interaction Z-score,[2]; [10],-0.0348 ± 0.3
same,promoter activity interaction Z-score,[2]; [11],0.103 ± 0.45
same,promoter activity interaction Z-score,[2]; [12],-0.116 ± 0.015
same,promoter activity interaction Z-score,[2]; [13],0.146 ± 0.091
same,promoter activity interaction Z-score,[2]; [14],0.0657 ± 0.36
same,promoter activity interaction Z-score,[2]; [15],0.21 ± 0.55
same,promoter activity interaction Z-score,[2]; [16],0.0105 ± 0.057
same,promoter activity interaction Z-score,[2]; [17],0.372 ± 0.13
same,promoter activity interaction Z-score,[2]; [18],0.279 ± 0.24
same,promoter activity interaction Z-score,[2]; [19],0.861 ± 0.2
same,promoter activity interaction Z-score,[2]; [20],-0.421 ± 0.013
same,promoter activity interaction Z-score,[2]; [21],0.736 ± 0.28
same,promoter activity interaction Z-score,[2]; [22],0.648 ± 0.11
same,promoter activity interaction Z-score,[3]; [7],1.17 ± 0.96
same,promoter activity interaction Z-score,[3]; [8],0.735 ± 0.72
same,promoter activity interaction Z-score,[3]; [9],0.192 ± 0.73
same,promoter activity interaction Z-score,[3]; [10],0.202 ± 0.47
same,promoter activity interaction Z-score,[3]; [11],0.748 ± 0.53
same,promoter activity interaction Z-score,[3]; [12],0.504 ± 0.34
same,promoter activity interaction Z-score,[3]; [13],0.735 ± 0.12
same,promoter activity interaction Z-score,[3]; [14],0.441 ± 0.62
same,promoter activity interaction Z-score,[3]; [15],1.51 ± 1.2
same,promoter activity interaction Z-score,[3]; [16],1.32 ± 0.24
same,promoter activity interaction Z-score,[3]; [17],1.71 ± 0.49
same,promoter activity interaction Z-score,[3]; [18],1.17 ± 0.39
same,promoter activity interaction Z-score,[3]; [19],2.06 ± 0.7
same,promoter activity interaction Z-score,[3]; [20],2.26 ± 0.076
same,promoter activity interaction Z-score,[3]; [21],3.31 ± 1.6
same,promoter activity interaction Z-score,[3]; [22],1.97 ± 1.8
same,promoter activity interaction Z-score,[4]; [7],0.934 ± 0.15
same,promoter activity interaction Z-score,[4]; [8],0.341 ± 0.082
same,promoter activity interaction Z-score,[4]; [9],0.297 ± 1.1
same,promoter activity interaction Z-score,[4]; [10],-0.129 ± 0.16
same,promoter activity interaction Z-score,[4]; [11],0.764 ± 0.4
same,promoter activity interaction Z-score,[4]; [12],0.234 ± 0.17
same,promoter activity interaction Z-score,[4]; [13],0.557 ± 0.64
same,promoter activity interaction Z-score,[4]; [14],0.243 ± 0.13
same,promoter activity interaction Z-score,[4]; [15],1.5 ± 0.42
same,promoter activity interaction Z-score,[4]; [16],1.47 ± 0.23
same,promoter activity interaction Z-score,[4]; [17],0.701 ± 0.021
same,promoter activity interaction Z-score,[4]; [18],0.407 ± 1.1
same,promoter activity interaction Z-score,[4]; [19],3.24 ± 0.095
same,promoter activity interaction Z-score,[4]; [20],0.76 ± 0.27
same,promoter activity interaction Z-score,[4]; [21],3.24 ± 0.084
same,promoter activity interaction Z-score,[4]; [22],3.15 ± 1.5
same,promoter activity interaction Z-score,[5]; [7],-0.125 ± 0.029
same,promoter activity interaction Z-score,[5]; [8],-0.2505 ± 0.00087
same,promoter activity interaction Z-score,[5]; [9],-0.453 ± 0.05
same,promoter activity interaction Z-score,[5]; [10],-0.491 ± 0.32
same,promoter activity interaction Z-score,[5]; [11],-0.197 ± 0.018
same,promoter activity interaction Z-score,[5]; [12],-0.00904 ± 0.067
same,promoter activity interaction Z-score,[5]; [13],-0.169 ± 0.057
same,promoter activity interaction Z-score,[5]; [14],-0.482 ± 0.4
same,promoter activity interaction Z-score,[5]; [15],-0.385 ± 0.017
same,promoter activity interaction Z-score,[5]; [16],-0.102 ± 0.16
same,promoter activity interaction Z-score,[5]; [17],-0.194 ± 0.12
same,promoter activity interaction Z-score,[5]; [18],-0.0885 ± 0.49
same,promoter activity interaction Z-score,[5]; [19],-0.318 ± 0.11
same,promoter activity interaction Z-score,[5]; [20],-0.113 ± 0.15
same,promoter activity interaction Z-score,[5]; [21],-0.388 ± 0.03
same,promoter activity interaction Z-score,[5]; [22],-0.495 ± 0.81
same,promoter activity interaction Z-score,[6]; [7],1.21 ± 0.56
same,promoter activity interaction Z-score,[6]; [8],-0.16 ± 0.5
same,promoter activity interaction Z-score,[6]; [9],-0.33 ± 1
same,promoter activity interaction Z-score,[6]; [10],-0.705 ± 0.53
same,promoter activity interaction Z-score,[6]; [11],-0.676 ± 0.91
same,promoter activity interaction Z-score,[6]; [12],1.17 ± 0.5
same,promoter activity interaction Z-score,[6]; [13],0.87 ± 0.48
same,promoter activity interaction Z-score,[6]; [14],-0.0792 ± 0.033
same,promoter activity interaction Z-score,[6]; [15],-0.0116 ± 0.8
same,promoter activity interaction Z-score,[6]; [16],0.0751 ± 0.68
same,promoter activity interaction Z-score,[6]; [17],0.998 ± 0.39
same,promoter activity interaction Z-score,[6]; [18],0.466 ± 1
same,promoter activity interaction Z-score,[6]; [19],1.95 ± 0.023
same,promoter activity interaction Z-score,[6]; [20],0.663 ± 1.2
same,promoter activity interaction Z-score,[6]; [21],0.663 ± 0.22
same,promoter activity interaction Z-score,[6]; [22],1.64 ± 0.21
CC(=O)[C@H]1CC[C@H]2[C@@H]3CCC4=CC(=O)CC[C@]4(C)[C@H]3CC[C@]12C [Progesterone],promoter activity interaction Z-score,[1]; [23],-0.247 ± 0.13
same,promoter activity interaction Z-score,[1]; [24],-0.405 ± 0.19
same,promoter activity interaction Z-score,[1]; [25],-0.0328 ± 0.098
same,promoter activity interaction Z-score,[1]; [26],-0.282 ± 0.25
same,promoter activity interaction Z-score,[1]; [27],-0.262 ± 0.14
same,promoter activity interaction Z-score,[1]; [28],-0.838 ± 0.1
same,promoter activity interaction Z-score,[1]; [29],-0.217 ± 0.17
same,promoter activity interaction Z-score,[1]; [30],-0.38 ± 0.34
same,promoter activity interaction Z-score,[1]; [31],0.00448 ± 0.24
same,promoter activity interaction Z-score,[1]; [32],-0.886 ± 0.13
same,promoter activity interaction Z-score,[1]; [33],-0.151 ± 0.044
same,promoter activity interaction Z-score,[1]; [34],-0.0393 ± 0.056
same,promoter activity interaction Z-score,[1]; [35],-0.214 ± 0.34
same,promoter activity interaction Z-score,[1]; [36],0.269 ± 0.11
same,promoter activity interaction Z-score,"[1]; 157.2 µg/ml, genetic background: Δrob",0.191 ± 0.14
same,promoter activity interaction Z-score,"[1]; 157.2 µg/ml, genetic background: ΔsoxS",-0.315 ± 1
same,promoter activity interaction Z-score,[2]; [23],-0.103 ± 0.25
same,promoter activity interaction Z-score,[2]; [24],0.119 ± 0.028
same,promoter activity interaction Z-score,[2]; [25],0.0776 ± 0.12
same,promoter activity interaction Z-score,[2]; [26],0.434 ± 0.5
same,promoter activity interaction Z-score,[2]; [27],-0.0976 ± 0.35
same,promoter activity interaction Z-score,[2]; [28],0.123 ± 0.056
same,promoter activity interaction Z-score,[2]; [29],0.0868 ± 0.01
same,promoter activity interaction Z-score,[2]; [30],0.176 ± 0.29
same,promoter activity interaction Z-score,[2]; [31],-0.119 ± 0.33
same,promoter activity interaction Z-score,[2]; [32],0.21 ± 0.0092
same,promoter activity interaction Z-score,[2]; [33],-0.0152 ± 0.13
same,promoter activity interaction Z-score,[2]; [34],0.432 ± 0.42
same,promoter activity interaction Z-score,[2]; [35],-0.0937 ± 0.11
same,promoter activity interaction Z-score,[2]; [36],0.211 ± 0.14
